Results filed as inconclusive are left out. Values without a mark were called inactive. Calls follow the shape of the dose curve; as a rule, active = well fitted inhibition curve with a large enough effect; inconclusive = small, poorly fitted or top-dose-only effect; inactive = flat fitted curve, though single readings scatter.
Molecular target: Calcium and integrin-binding protein 1 (Homo sapiens) (UniProt Q99828)
Experiment: Primary qHTS for Identification of Calcium Integrin Binding Protein 1 (CIB1) Competitor (AID 1508620);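 also: GST tagged CIB1 binding a fluorescein labelled alphaIIb integrin peptide tracer; top concentration of the series differs between compounds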
Conditions: CIB1-GST / FITC-alphaIIb peptide fluorescence polarization; series mostly up to 114 µM; activity change, negative = inhibition: at the top concentration
Method in brief: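 Fluorescence polarization competition: CIB1-GST (1 uM final) preincubated with compound 15 min at room temperature, then FITC-labeled alphaIIb peptide (100 nM final) added for another 15 min. Polarization read at Ex 480/Em 540.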
% is scaled to controls: 0 for no effect and ±100 for the full control effect.

Chain of Calcium and integrin-binding protein 1 (Homo sapiens) (Q99828 whole entry, looked up): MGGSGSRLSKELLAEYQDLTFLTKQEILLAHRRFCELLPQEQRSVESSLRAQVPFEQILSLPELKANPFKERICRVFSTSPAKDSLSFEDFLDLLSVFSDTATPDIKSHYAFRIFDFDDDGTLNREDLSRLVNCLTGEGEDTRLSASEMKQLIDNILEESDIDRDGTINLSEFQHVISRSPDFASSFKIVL

First: CCS(=O)(=O)N1CCN(c2ccc(Nc3ncc(C(N)=O)c(NC4CC4)n3)cc2)CC1
Second: CC(=O)N1CCN(C(=O)Cc2ccc(Nc3ncc(F)c(Nc4ccc(C(=O)Nc5ccccc5Cl)cc4)n3)cc2)CC1
The “activity change, negative = inhibition” value of the first is lower: -0.745% for the first, 3.93% for the second.

Compared with `C[C@@]1(O)[C@H](O)[C@@H](CO)O[C@H]1n1ccc(N)nc1=O`, `CC(C)c1cc(C(=O)N2CC[C@@H](NC(=O)C3CC3)C2)n[nH]1` is higher in “activity change, negative = inhibition” value: 0.936% for the first, 3.44% for the second.

First: CCCCOC(=O)NC(=O)C1c2ccccc2Oc2ccccc21
Second: CS(=O)(=O)N(CC(=O)NCC1CC1)c1cc(C(F)(F)F)ccc1Cl
The “activity change, negative = inhibition” value of the first is lower: -0.658% for the first, 4.49% for the second.

For `COc1cc2nc(N3CCC(N4CCCCC4)CC3)nc(NC3CCCCCC3)c2cc1OC`, the “activity change, negative = inhibition” value was 6.28%.

First: C[C@@H]1CC[C@]2(C(=O)O)CC[C@]3(C)C(=CCC4[C@@]5(C)C[C@@H](O)[C@H](O)[C@@](C)(CO)C5CC[C@]43C)C2[C@]1(C)O (some centres not stated)
Second: COc1c2c(c(C)c3c1C(=O)OC3)O[C@@]1(C)CC(O)C(C(C)(C)O)[C@](C)(CCC(=O)O)[C@H]1C2 (some centres not stated)
The “activity change, negative = inhibition” value of the first is higher: 3.53% [at 57.7 µM] for the first, 3.47% [at 57.7 µM] for the second.

Going from `OC[C@H]1O[C@@H](OC[C@H]2O[C@@H](OC/C=C/c3ccccc3)[C@H](O)[C@@H](O)[C@@H]2O)[C@@H](O)[C@@H]1O` to `O=C(O[C@H]1[C@@H]2C=CO[C@@H](O[C@@H]3O[C@H](CO)[C@@H](O)[C@H](O)[C@H]3O)[C@@H]2[C@@]2(CO)O[C@@H]12)c1ccccc1`, the “activity change, negative = inhibition” value falls from 0.368% [at 57.7 µM] to -1.38% [at 57.7 µM].

`CC1=C(C(=O)O)/C(=C\CO[C@@H]2O[C@H](CO)[C@@H](O)[C@H](O)[C@H]2O)C(OC(=O)/C=C\c2ccc(O)cc2)C1` (some centres not stated) was tested, and the “activity change, negative = inhibition” value was -5.83% [at 57.7 µM].
